Screening results as filed in PubChem BioAssay.
This excerpt belongs to a sample that is enriched for hits.
HT1080NT lethal = kills 2HG-producing HT-1080-NT fibrosarcoma cells; Potency, µM (top dose mostly 46.1 µM), usual class: cytotoxic; HT-1080-NT fibrosarcoma viability, CellTiter-Glo ATP luminescence, 48 h; 360,000 compounds, 1.6% hits;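 further: NT is the 2HG producing partner of a matched IDH1 knockdown line; nearly all actives have a fitted effect of over 55% in size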
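Viability of the 2HG-overproducing fibrosarcoma line after 48 hours of compound exposure at 37 degrees C was determined by luminescence with CellTiter-Glo, and concentration-effect curves were then fitted and categorized.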
DT40 TDP1 CPT = growth inhibition of DT40 Tdp1-/-;hTDP1 cells with camptothecin (screen for TDP1 inhibitors). chicken DT40 Tdp1-/-;hTDP1 cells + 20 nM CPT, ATP luminescence, 48 h. Potency, µM (top dose mostly 46.2 µM), most hits filed as inhibitors. 420,000 compounds, 12% hits. AID 686979; further: nearly all actives have a fitted effect of over 55% in size
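Chicken DT40 Tdp1-/- cells stably complemented with human TDP1 were seeded at 400 cells/well in medium containing 20 nM camptothecin, exposed to pin-transferred compounds, and grown at 37 °C for at least 48 hr. Viability was read as ATP luminescence.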
HT1080 IDH1KD tx = HT-1080 IDH1 knockdown cell toxicity (counter line); 360,000 compounds, 2% hits; HT-1080 IDH1 knockdown viability, ATP luminescence, 48 h; Potency, µM (top dose mostly 46.1 µM), most hits filed as cytotoxic; AID 686971
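IDH1KD HT-1080 cells, 750/well, RPMI + 5% FBS; compound pinned after 2 h settling; 48 h, 37 °C; CellTiter-Glo luminescence; % activity normalised to DMSO and no-cell wells; curves fitted, classed by r2 and efficacy.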
DT40 TDP1 no CPT = qHTS for Inhibitors of human tyrosyl-DNA phosphodiesterase 1 (TDP1): qHTS in cells in absence of CPT | DT40 Tdp1-/- hTDP1 cells, no CPT, ATP luminescence, 48 h | Potency, µM (series often up to 46.2 µM), hits mostly inhibitors | 420,000 compounds, 15% hits | AID 686978, 2013; further: nearly all actives have a fitted effect of over 55% in size
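Luminescent ATP content (CellTiter-Glo) served as the growth readout. Knockout chicken DT40 cells expressing human TDP1 were exposed to compounds without camptothecin for a minimum 48 hr at 37 °C.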
ALOX12 inh = ALOX12 (human) lipoxygenase inhibition; Potency, µM (highest dose often 108 µM), actives largely listed as inhibitors; 580,000 compounds, 1.1% hits; P18054; AID 1671190; purified 12hLO, xylenol orange hydroperoxide absorbance
Target sequence (P18054 whole entry, looked up): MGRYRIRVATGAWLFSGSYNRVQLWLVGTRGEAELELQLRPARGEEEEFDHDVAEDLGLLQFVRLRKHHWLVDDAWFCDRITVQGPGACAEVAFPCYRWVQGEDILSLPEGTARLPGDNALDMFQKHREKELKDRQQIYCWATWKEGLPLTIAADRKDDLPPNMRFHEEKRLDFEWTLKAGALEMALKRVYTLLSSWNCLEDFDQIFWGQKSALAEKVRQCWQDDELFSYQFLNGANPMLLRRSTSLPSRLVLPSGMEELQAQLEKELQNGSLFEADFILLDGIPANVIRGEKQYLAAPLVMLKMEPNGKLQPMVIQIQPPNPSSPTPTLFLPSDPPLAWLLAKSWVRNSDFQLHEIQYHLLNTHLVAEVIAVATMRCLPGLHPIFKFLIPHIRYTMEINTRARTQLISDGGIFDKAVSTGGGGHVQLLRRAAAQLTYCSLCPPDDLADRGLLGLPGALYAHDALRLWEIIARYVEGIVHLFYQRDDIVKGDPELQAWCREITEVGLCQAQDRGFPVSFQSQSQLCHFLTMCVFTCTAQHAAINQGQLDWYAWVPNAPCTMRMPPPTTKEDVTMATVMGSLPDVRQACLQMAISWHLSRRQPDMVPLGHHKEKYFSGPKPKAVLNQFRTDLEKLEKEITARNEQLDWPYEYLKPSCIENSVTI
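Purified human 12hLO (150 nM final) in 25 mM Hepes, 0.01% Triton X-100, pH 7.0 was preincubated 15 min at room temperature with compound. Then 40 uM arachidonic acid was added, 30 min. Hydroperoxide was read by Fe-XO absorbance ratio 573/405 nm.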
IL-1B inflam inh = inhibitors of inflammasome signaling (IL-1 beta secretion) | AID 743279 | THP-1 LPS/ATP IL-1B secretion, AlphaLISA, 16 h; hits give low values | activity change, % at 57.5 µM | 360,000 compounds, 4.7% hits; in the data active means activity change below about -50%; inconclusive means mostly about -30% to -49%
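THP-1 cells pretreated 1 hr with compounds (up to 57.5 uM final), then stimulated with LPS (250 ng/mL final) plus ATP (1.25 mM final); secreted IL-1B measured by AlphaLISA after 16 hr, decreased signal indicating inhibition.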
Numbers stand for hits; n = inactive; u = inconclusive; x = not tested or not shown; ! = repeats disagree; [ ] = dose if it differs, or a comment. Unless noted, the call rests on the fitted dose curve; in most records, active means well fitted curve in the direction sought with a large enough effect; inconclusive means small, poorly fitted or top-dose-only effect, or another doubt; inactive means no such curve, though single readings can be large; an effect the other way counts as inactive or inconclusive.

SMILES	HT1080NT lethal	DT40 TDP1 CPT	HT1080 IDH1KD tx	DT40 TDP1 no CPT	ALOX12 inh	IL-1B inflam inh
CC(C)(C)c1ccc(C(=O)NCCCNC(=O)c2cc3ccccc3[nH]2)cc1	x	x	x	x	n	x
CN(C)c1ccc(CNc2ccc3c(c2)ncn3C(C)(C)C)cc1	n	n	u	n	n	n
Cc1cc(NC(=O)COc2cccc(Cl)c2)no1	x	x	x	x	n	x
O=C(NCc1ccccc1)c1cnc2n1CCN(Cc1ccccc1F)CC2	x	x	x	x	n	x
COc1cccc(S(=O)(=O)NCC(=O)Nc2ccc(C(C)(C)C)cc2)c1	n	u	n	u	n	-59.9
CCCN(CC(=O)Nc1ccccc1C)C(=O)c1ccc(COc2ccccc2)cc1	n	23µM	n	u	n	n
CCC1CCCCN1c1nc(-c2cccc(OC)c2O)nc2ccccc12 (stereo not drawn)	n	u	n	u	n	n
C=CCn1c(C)cc(C(=O)CSc2nc3ccccc3o2)c1C	n	16µM	n	u	n	-80
COC(=O)C1=C(C)N(Cc2cccnc2)C(=O)/C1=C\c1sccc1C	n	n	n	n	n	-53
COc1ccccc1N1CCN(C(=O)c2nc(SC)ncc2Cl)CC1	x	1.03µM	x	1.03µM	n	x
O=C(O)/C=C/C(=O)Nc1nc(-c2ccc3ccccc3c2)cs1	n	n	n	n	n	n
CC(C)CN(C(=O)c1ccco1)c1nc2ccccc2s1	n	n	n	u	n	n
O=C1c2cc(N3CCOCC3)nc(-c3cnc4[nH]ccc4c3)c2CN1CC1CC1	x	x	x	x	n	x
CN(c1ccccc1)c1nc(C#N)nc(N2CCOCC2)n1	x	13µM	x	10µM	x	x
COc1cccc(C(=O)Nc2ccc(-n3nncc3C(C)(C)C)cc2)c1	n	u	n	20.6µM	n	n
O=C(NCCCc1cnc[nH]1)NCCCN(Cc1ccc(Cl)cc1)c1ccc(Br)cn1	x	2.2µM	x	4µM	x	x
Cc1cc(N2CCN(C)CC2)nc2ccc(NC(=O)Nc3cccc(Cl)c3)cc12	x	8.2µM	x	4.61µM	u	x
CCc1nc(Nc2ccccc2OC)c2oc3ccccc3c2n1	n	u	n	u	u	-54
CC(=O)S[C@@H]1CC2=CC(=O)CC[C@]2(C)[C@H]2CC[C@@]3(C)[C@@H](CC[C@@]34CCC(=O)O4)[C@H]12	u	7.31µM	u	5.8µM	n	-56.1
COc1cc(C#Cc2c(-c3cncn3C)n(C)c3ccc(-c4ccc(OC)c(OC)c4)cc23)cc(OC)c1	n	u	u	u	n	n
CN(C)CCNC(=O)C1(C)CN(Cc2ccccc2)Cc2ccc(N3CCOCC3)nc21 (stereo not drawn)	x	x	x	x	n	x
Oc1cccc(NC(=S)Nc2ccc(SC(F)F)cc2)c1	n	n	n	u	u	-58
CN(Cc1ccccc1)C(=O)CCc1nc(C2CCCN2C(=O)C2CCC2)no1 (stereo not drawn)	x	x	x	x	n	x
COc1ccc(NC(=O)CSCC(=O)N(C)Cc2cccc(OC)c2OC)cc1	n	u	n	u	n	n
CCN(c1ccccc1)S(=O)(=O)c1ccc(C(=O)N(C)Cc2cccs2)cc1	n[9.24 µM]	u	n	23.1µM	n	n
SMILES	HT1080NT lethal	DT40 TDP1 CPT	HT1080 IDH1KD tx	DT40 TDP1 no CPT	ALOX12 inh	IL-1B inflam inh
O=C(CCc1ccccc1)NC(NC(=S)Nc1ccc(Cl)cc1)C(Cl)(Cl)Cl (stereo not drawn)	u	8.2µM	u	4.61µM	n	n
CN(Cc1ccccc1)C(=O)c1ccc2c(c1)N(Cc1ccc(Cl)cc1)C(=O)c1ccccc1S2=O (stereo not drawn)	x	16.4µM	x	16.4µM	u	x
CN1CC(=O)N(c2ccccc2)Cc2c(NC3CCCC3)ncnc21	x	x	x	x	n	x
CC(C)CCC(C(=O)O)C(C)CC(=O)Nc1ccn(-c2ccccc2)n1 (stereo not drawn)	n	n	n	n	n	n
CCN(CC)c1ccc(NC(=O)c2cc(CN3CCCC3)on2)c(C)c1	x	16.4µM	x	13µM	n	x
CC1CCN(C(=O)c2ccc3c(c2)N(Cc2ccccc2)C(=O)c2ccccc2S3(=O)=O)CC1	x	u	x	16µM	n	x
O=c1nc2sc3ccccc3n2c(=O)n1-c1ccc(Cl)cc1	n	u	n	21µM	n	n
Cc1c(Br)c(C(F)(F)F)nn1CC(=O)Nc1c(F)cc(F)cc1Br	x	x	x	x	n	x
CC(=O)Nc1ccccc1-c1ccccc1[N+](=O)[O-]	n	n	n	n	n	n
COc1ccc(-c2noc(-c3ccc(NC4CCCCC4)c([N+](=O)[O-])c3)n2)cc1OC	x	21µM	x	u	n	x
Oc1ccccc1-c1nc2cnccn2c1Nc1ccc2c(c1)OCCO2	n	u	n	n	n	n
Cc1ccc(NC=C(S(=O)(=O)c2ccccc2)S(=O)(=O)c2ccccc2)c(C)c1	n	u	n	21µM	n	n
O=C(CCC1CCCC1)N1CCc2c([nH]c3ccccc23)C1c1ccc(Cl)cc1 (stereo not drawn)	x	u	x	u	n	x
O=C1C=C(Nc2ccc(Cl)cc2Cl)CC(c2ccco2)C1 (stereo not drawn)	3.7µM	3.7µM	2.3µM	4.1µM	u	n
Cc1ccccc1Nc1c(-c2ccc(N3CCOCC3)cc2)nc2ccccn12	x	u	x	u	n	x
O=C(NNC(=O)C1CCC(c2ccccc2)CC1)c1ccccc1Cl (stereo not drawn)	x	x	x	x	n	x
COC(=O)CSc1nsc(SCC(=O)OC)c1C#N	n	n	u	n	n	-99.6
CC(=O)c1ccc(S(=O)(=O)N(Cc2cc3cc4c(cc3[nH]c2=O)OCCO4)CC2CCCO2)cc1 (stereo not drawn)	n	n	n	11.2µM	n	n
N#CC(/C(=N/S(=O)(=O)c1cccs1)c1ccccc1)c1nc2ccccc2[nH]1 (stereo not drawn)	n	n	n	7.3µM	n	n
CCN(CC)S(=O)(=O)c1ccc(C(=O)Nc2nc3c(Cl)cc(Cl)cc3s2)cc1	x	u	x	16µM	n	x
CCOC(=O)C1=C[C@@H](C(C)(C)C)N(S(=O)(=O)c2ccc([N+](=O)[O-])cc2)[C@H]1c1cccc(Cl)c1	x	x	x	x	n	x
COc1ccc(CN2C(=O)N(c3ccccc3)C(=O)C2c2ccccc2)cc1COc1ccc(NC(C)=O)cc1 (stereo not drawn)	n	10µM	n	8.91µM	x	x
CCCCN(CC)CCCNC(=O)c1ccc(CS(=O)(=O)c2c(Cl)cccc2Cl)o1	n	n	n	n	n	-77.8
NC(=S)N/N=C/C1=C(c2ccccc2)C2C=CC1C2 (stereo not drawn)	x	x	x	x	8.9µM	x
